In the supplement of paper PMC10849652:
For some of these results: Of roughly 7,900 targets only a part is listed; those with a hit were picked by preference. For some of these results: About 0.6% of all pairs of compound and target were hits. For some of these results: About 8,800 targets were measured; listed, in parts, are those with a hit and a random draw of the rest. For some of these results: About 0.5% of all pairs of compound and target were hits.

compound: Cc1sc2c(c1C)C(c1ccc(Cl)cc1)=N[C@@H](CC(=O)OC(C)(C)C)c1nnc(C)n1-2; test: log2 fold change, soluble protein after heating vs DMSO (PISA); higher = thermal stabilisation; K562 lysate, 10 uM; active = over 0.2 and 3.5 SD of the protein, either way, in both replicates (recomputed)
Procedure, shortened: (§1)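 Quantification was by TMTpro 16plex LC-MS/MS with equalised channel sums, applied to the supernatant after 21,000xg for 90 min. Samples were crude K562 extract at 1 mg/mL protein in PBS pH 7.4 with 1 mM MgCl2, treated with 10 μM compound for 30 min, heated for 3 min across 48°C-58°C, pooled and brought to 0.5% NP-40 at 4°C. Values are log-two fold changes in thermal stability relative to solvent controls, from duplicates.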

UniProt Q9H900, sequence (Q9H900 whole entry, looked up): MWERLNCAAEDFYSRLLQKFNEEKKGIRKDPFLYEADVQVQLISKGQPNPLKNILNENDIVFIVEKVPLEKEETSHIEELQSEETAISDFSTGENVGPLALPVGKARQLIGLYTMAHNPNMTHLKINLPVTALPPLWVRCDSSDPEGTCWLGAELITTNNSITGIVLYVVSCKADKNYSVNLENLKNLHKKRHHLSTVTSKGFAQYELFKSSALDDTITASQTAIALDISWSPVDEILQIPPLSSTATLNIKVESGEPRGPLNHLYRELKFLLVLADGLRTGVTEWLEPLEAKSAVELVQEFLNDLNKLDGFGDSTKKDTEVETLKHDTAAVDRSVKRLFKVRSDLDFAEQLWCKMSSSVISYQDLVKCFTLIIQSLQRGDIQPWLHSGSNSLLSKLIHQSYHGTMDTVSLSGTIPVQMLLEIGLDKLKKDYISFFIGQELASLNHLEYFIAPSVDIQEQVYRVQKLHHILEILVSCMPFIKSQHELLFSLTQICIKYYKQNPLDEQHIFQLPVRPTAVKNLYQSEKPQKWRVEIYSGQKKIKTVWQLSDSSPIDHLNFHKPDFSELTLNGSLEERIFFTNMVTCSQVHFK
UniProt Q96NC0, sequence (Q96NC0 whole entry, looked up): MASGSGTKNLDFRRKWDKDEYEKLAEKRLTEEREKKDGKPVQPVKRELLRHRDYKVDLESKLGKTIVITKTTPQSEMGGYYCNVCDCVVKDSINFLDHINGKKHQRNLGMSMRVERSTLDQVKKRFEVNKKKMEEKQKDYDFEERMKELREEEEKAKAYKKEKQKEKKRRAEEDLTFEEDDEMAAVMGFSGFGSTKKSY
UniProt Q9ULJ3, sequence (Q9ULJ3 whole entry, looked up): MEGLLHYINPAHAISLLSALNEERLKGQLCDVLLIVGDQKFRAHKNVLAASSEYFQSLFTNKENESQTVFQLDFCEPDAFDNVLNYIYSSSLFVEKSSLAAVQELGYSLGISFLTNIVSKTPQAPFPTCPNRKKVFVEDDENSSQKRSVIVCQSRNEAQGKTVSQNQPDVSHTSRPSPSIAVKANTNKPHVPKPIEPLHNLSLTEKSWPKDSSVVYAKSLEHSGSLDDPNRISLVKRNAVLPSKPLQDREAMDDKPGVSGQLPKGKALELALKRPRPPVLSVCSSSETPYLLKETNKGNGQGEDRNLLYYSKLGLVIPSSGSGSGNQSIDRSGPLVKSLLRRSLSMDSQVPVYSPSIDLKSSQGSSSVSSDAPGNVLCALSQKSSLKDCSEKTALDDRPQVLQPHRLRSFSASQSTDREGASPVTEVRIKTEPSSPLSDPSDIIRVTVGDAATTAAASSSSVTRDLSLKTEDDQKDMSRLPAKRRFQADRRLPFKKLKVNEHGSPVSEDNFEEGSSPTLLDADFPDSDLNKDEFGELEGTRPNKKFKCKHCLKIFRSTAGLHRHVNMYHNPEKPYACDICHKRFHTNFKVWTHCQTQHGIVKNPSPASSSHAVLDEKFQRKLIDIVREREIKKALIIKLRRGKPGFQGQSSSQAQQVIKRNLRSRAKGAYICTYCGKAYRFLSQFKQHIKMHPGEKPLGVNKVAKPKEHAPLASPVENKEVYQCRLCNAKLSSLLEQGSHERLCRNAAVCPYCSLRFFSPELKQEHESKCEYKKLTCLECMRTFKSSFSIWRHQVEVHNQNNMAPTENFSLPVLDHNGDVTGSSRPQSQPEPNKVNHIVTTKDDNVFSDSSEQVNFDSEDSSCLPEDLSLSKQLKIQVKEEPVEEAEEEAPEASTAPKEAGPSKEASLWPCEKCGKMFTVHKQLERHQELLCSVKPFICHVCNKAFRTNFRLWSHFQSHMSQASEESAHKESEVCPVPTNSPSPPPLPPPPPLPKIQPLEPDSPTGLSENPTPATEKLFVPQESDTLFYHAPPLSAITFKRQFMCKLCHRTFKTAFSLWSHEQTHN
UniProt Q8NB15, sequence (Q8NB15 whole entry, looked up): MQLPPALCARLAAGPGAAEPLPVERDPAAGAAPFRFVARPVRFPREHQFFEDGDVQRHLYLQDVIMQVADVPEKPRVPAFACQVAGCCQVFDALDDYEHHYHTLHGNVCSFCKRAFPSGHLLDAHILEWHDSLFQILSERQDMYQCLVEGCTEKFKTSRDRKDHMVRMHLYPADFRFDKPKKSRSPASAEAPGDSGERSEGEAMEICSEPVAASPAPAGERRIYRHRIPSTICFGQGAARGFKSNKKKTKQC
UniProt Q7Z7L7, sequence (Q7Z7L7 whole entry, looked up): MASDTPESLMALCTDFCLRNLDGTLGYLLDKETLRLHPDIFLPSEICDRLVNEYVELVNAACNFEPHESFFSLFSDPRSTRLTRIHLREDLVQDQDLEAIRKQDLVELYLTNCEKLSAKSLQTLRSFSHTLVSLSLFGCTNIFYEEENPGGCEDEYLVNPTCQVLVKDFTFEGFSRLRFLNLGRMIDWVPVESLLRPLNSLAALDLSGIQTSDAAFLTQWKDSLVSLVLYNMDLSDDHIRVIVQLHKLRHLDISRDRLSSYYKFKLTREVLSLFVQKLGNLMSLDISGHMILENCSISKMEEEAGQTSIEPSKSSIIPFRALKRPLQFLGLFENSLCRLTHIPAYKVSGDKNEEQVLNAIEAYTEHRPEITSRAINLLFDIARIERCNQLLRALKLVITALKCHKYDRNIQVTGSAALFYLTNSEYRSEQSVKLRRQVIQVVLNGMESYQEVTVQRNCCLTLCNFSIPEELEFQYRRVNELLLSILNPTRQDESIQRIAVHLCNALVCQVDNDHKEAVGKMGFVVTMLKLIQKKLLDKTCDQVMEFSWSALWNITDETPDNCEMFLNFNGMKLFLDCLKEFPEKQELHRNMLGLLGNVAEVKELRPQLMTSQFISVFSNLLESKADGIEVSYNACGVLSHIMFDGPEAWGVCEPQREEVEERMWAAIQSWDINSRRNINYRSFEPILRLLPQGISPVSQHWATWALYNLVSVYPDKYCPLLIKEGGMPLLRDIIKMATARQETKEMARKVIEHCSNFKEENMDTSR
UniProt Q8NAF0, sequence (Q8NAF0 whole entry, looked up): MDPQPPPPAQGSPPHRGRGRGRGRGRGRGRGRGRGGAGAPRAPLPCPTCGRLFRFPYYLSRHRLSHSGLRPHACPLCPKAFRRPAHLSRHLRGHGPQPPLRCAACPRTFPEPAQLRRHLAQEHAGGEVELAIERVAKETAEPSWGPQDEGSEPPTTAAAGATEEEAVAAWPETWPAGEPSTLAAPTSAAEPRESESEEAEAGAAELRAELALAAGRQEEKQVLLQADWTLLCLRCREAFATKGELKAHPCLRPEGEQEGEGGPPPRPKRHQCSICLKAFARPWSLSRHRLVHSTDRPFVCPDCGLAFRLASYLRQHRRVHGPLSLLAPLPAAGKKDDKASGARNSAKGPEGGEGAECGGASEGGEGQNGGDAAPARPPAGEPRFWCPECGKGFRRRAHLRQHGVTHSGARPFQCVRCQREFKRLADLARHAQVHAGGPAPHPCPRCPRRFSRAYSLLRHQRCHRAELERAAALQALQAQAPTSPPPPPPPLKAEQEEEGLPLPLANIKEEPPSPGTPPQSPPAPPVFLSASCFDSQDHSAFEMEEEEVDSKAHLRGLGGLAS
UniProt Q96JP5, sequence (Q96JP5 whole entry, looked up): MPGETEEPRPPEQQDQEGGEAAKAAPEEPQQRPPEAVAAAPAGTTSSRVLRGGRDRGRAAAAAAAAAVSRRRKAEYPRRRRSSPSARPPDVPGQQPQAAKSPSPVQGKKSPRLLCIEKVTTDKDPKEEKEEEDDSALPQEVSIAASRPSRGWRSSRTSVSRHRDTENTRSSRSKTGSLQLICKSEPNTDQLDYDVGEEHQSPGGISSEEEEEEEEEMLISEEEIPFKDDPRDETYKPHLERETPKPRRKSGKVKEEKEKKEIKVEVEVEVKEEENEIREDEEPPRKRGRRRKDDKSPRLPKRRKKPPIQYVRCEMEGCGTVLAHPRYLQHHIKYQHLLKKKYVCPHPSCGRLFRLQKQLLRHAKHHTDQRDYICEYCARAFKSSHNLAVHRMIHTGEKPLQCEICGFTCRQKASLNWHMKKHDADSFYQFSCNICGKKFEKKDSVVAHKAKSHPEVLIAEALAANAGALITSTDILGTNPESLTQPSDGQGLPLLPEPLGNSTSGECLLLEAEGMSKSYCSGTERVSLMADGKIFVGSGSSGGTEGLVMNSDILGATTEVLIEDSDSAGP
UniProt Q86WB0, sequence (Q86WB0 whole entry, looked up): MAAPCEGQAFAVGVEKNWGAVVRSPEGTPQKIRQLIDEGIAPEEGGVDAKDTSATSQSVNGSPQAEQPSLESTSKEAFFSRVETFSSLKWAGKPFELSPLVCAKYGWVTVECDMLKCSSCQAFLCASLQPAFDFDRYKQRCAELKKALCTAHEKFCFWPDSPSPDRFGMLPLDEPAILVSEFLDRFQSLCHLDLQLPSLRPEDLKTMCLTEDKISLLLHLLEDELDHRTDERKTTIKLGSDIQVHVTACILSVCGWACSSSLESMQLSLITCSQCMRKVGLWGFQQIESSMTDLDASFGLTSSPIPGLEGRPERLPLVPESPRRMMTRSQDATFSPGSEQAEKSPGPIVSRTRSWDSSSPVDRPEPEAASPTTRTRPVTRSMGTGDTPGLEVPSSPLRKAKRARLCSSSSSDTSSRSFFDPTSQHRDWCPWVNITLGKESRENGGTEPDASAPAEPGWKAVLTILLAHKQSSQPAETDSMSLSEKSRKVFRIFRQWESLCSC
UniProt Q8N5P1, sequence (Q8N5P1 whole entry, looked up): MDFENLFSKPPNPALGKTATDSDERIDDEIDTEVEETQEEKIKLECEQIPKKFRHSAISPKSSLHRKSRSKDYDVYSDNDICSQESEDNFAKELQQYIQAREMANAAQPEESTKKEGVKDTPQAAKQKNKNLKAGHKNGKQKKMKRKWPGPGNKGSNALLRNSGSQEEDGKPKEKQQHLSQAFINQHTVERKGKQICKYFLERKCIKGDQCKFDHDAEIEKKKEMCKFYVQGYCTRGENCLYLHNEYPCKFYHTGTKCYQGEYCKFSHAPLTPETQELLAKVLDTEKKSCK
UniProt Q9P1F3, sequence (Q9P1F3 whole entry, looked up): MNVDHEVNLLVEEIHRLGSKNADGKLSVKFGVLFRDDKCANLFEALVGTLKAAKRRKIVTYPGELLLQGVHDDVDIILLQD

Row | Target | log2 fold change
1 | ABCF2 isoform 2 (UniProt Q9UG63) | -0.019 (inactive)
2 | ALDH3A1 (UniProt P30838) | -0.209 (inactive)
3 | ALKBH7 (UniProt Q9BT30) | -0.012 (inactive)
4 | AIF1L (UniProt Q9BQI0) | 0.049 (inactive)
5 | ACVR1 (UniProt Q04771) | -0.102 (inactive)
6 | ALDH1L2 (UniProt Q3SY69) | -0.009 (inactive)
7 | ANXA2 (UniProt H0YL33) | -0.135 (inactive)
8 | AKAP8 (UniProt O43823) | -0.009 (inactive)
9 | ABRACL (UniProt Q9P1F3) | 0.054 (inactive)
10 | ALDH18A1 isoform 2 (UniProt P54886) | -0.068 (inactive)
11 | AP5B1 (UniProt Q2VPB7) | -0.044 (inactive)
12 | ANKRD30A (UniProt Q9BXX3) | -0.03 (inactive)
13 | ARHGEF2 (UniProt V9GYF0) | 0.105 (inactive)
14 | ANXA1 (UniProt P04083) | -0.019 (inactive)
15 | ALKBH1 (UniProt Q13686) | -0.001 (inactive)
16 | ABCD3 (UniProt P28288) | 0.013 (inactive)

compound: c1ccc([C@@H]2C[C@H]2NC2CCNCC2)cc1; test: as above
Procedure, shortened: as §1

Row | Target | log2 fold change
17 | ABCF2 isoform 2 (UniProt Q9UG63) | 0.055 (inactive)
18 | ALDH3A1 (UniProt P30838) | -0.339 (inactive)
19 | ANKRD44 isoform 2 (UniProt Q8N8A2) | -1 (active)
20 | ALKBH7 (UniProt Q9BT30) | -0.014 (inactive)
21 | AIF1L (UniProt Q9BQI0) | -0.022 (inactive)
22 | ALG13 isoform 2 (UniProt Q9NP73) | -0.109 (inactive)
23 | ACVR1 (UniProt Q04771) | -0.126 (inactive)
24 | ACAT1, A0A5F9ZHJ0 | -0.06 (inactive)
25 | ALDH1L2 (UniProt Q3SY69) | -0.023 (inactive)
26 | ANXA2 (UniProt H0YL33) | 0.466 (inactive)
27 | ACYP2 (UniProt P14621) | 0.118 (inactive)
28 | AGPAT2 (UniProt O15120) | 0.034 (inactive)
29 | AKAP8 (UniProt O43823) | -0.014 (inactive)
30 | AGGF1 (UniProt Q8N302) | -0.149 (inactive)
31 | ABRACL (UniProt Q9P1F3) | 0.075 (inactive)
32 | AMDHD2 (UniProt Q9Y303) | 0.095 (inactive)
33 | AP5B1 (UniProt Q2VPB7) | -0.003 (inactive)
34 | ANKRD30A (UniProt Q9BXX3) | 0.064 (inactive)
35 | AP3D1 isoform 2 (UniProt O14617) | 0.061 (inactive)
36 | ANP32E isoform 3 (UniProt Q9BTT0) | -0.39 (inactive)
37 | ANXA1 (UniProt P04083) | -0.005 (inactive)
38 | ALKBH1 (UniProt Q13686) | 0.051 (inactive)
39 | ABCD3 (UniProt P28288) | 0.01 (inactive)
40 | ACLY isoform 2 (UniProt P53396) | -0.325 (inactive)

compound: C1=CC=C(C=C1)[C@H](COC2=CC3=C(C=C2)NC(=O)N3)NC(=O)C4=CC=CN(C4=O)CC5=CC(=C(C=C5)F)F; test: log2 fold change, soluble protein after heating vs DMSO (PISA); higher = thermal stabilisation; K562 cells, 10 uM, 30 min; active = over 0.2 and 3.5 SD of the protein, either way, in both replicates (recomputed)
Procedure, shortened: (§2)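 Soluble protein was defined as the supernatant after 21,000xg for 90 min. It came from K562 cells at 2×10^6 cells/mL given 10 μM compound for 30 min, heated in aliquots for 3 min across 48°C-58°C, pooled, and extracted in PBS with 0.5% NP-40 at 4°C, and was quantified by TMTpro 16plex LC-MS/MS with equalised channel sums. Thermal stability against control samples, from duplicates, is reported as log2 fold change.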

Row | Target | log2 fold change
41 | ZC3H8 (UniProt Q8N5P1) | 0.095 (inactive)
42 | ZBTB21 (UniProt Q9ULJ3) | -0.215 (inactive)
43 | ZW10 (UniProt O43264) | -0.044 (inactive)
44 | ZC3HC1 (UniProt Q86WB0) | -0.091 (inactive)
45 | ZNF511 isoform 1 (UniProt Q8NB15) | -0.015 (inactive)
46 | ZER1 (UniProt Q7Z7L7) | 0 (inactive)
47 | ZNF622 (UniProt Q969S3) | -0.028 (inactive)
48 | ZMAT2 (UniProt Q96NC0) | 0.029 (inactive)
49 | ZWILCH (UniProt Q9H900) | -0.077 (inactive)
50 | ZNF579 (UniProt Q8NAF0) | 0.05 (inactive)
51 | ZFP91 (UniProt Q96JP5) | -0.038 (inactive)
52 | YAE1 (UniProt Q9NRH1) | -0.021 (inactive)

compound: CC1=C(SC2=C1C(=N[C@H](C3=NN=C(N32)C)CC(=O)N)C4=CC=C(C=C4)Cl)C; test: as above
Procedure, shortened: as §2

Row | Target | log2 fold change
53 | ZC3H8 (UniProt Q8N5P1) | -0.089 (inactive)
54 | ZBTB21 (UniProt Q9ULJ3) | -0.152 (inactive)
55 | ZW10 (UniProt O43264) | 0.044 (inactive)
56 | ZC3HC1 (UniProt Q86WB0) | 0.07 (inactive)
57 | ZNF511 isoform 1 (UniProt Q8NB15) | -0.128 (inactive)
58 | ZER1 (UniProt Q7Z7L7) | -0.007 (inactive)
59 | ZNF622 (UniProt Q969S3) | 0.033 (inactive)
60 | ZMAT2 (UniProt Q96NC0) | -0.025 (inactive)
61 | ZWILCH (UniProt Q9H900) | 0.036 (inactive)
62 | ZNF579 (UniProt Q8NAF0) | -0.074 (inactive)
63 | ZFP91 (UniProt Q96JP5) | -0.221 (inactive)
64 | YAE1 (UniProt Q9NRH1) | -0.111 (inactive)

compound: CC1=C2C(=CC=C1)N=C(N(C2=O)C3=CC=CC=C3C)CN4C=NC5=C(N=CN=C54)N; test: as above
Procedure, shortened: as §2

Row | Target | log2 fold change
65 | ZC3H8 (UniProt Q8N5P1) | -0.084 (inactive)
66 | ZBTB21 (UniProt Q9ULJ3) | 0.058 (inactive)
67 | ZW10 (UniProt O43264) | 0.018 (inactive)
68 | ZC3HC1 (UniProt Q86WB0) | 0.1 (inactive)
69 | ZNF511 isoform 1 (UniProt Q8NB15) | 0.064 (inactive)
70 | ZER1 (UniProt Q7Z7L7) | 0.018 (inactive)
71 | ZNF622 (UniProt Q969S3) | 0.073 (inactive)
72 | ZMAT2 (UniProt Q96NC0) | -0.009 (inactive)
73 | ZWILCH (UniProt Q9H900) | 0.063 (inactive)
74 | ZNF579 (UniProt Q8NAF0) | -0.025 (inactive)
75 | ZFP91 (UniProt Q96JP5) | -0.052 (inactive)
76 | YAE1 (UniProt Q9NRH1) | 0.016 (inactive)
